Sampled rows, rich in hits. Any-hit rate of the full collection: about 19%.
DT40 TDP1 no CPT = qHTS for Inhibitors of human tyrosyl-DNA phosphodiesterase 1 (TDP1): qHTS in cells in absence of CPT | actives 15% (n = 420,000) | DT40 Tdp1-/- hTDP1 cells, no CPT, ATP luminescence, 48 h | Potency, µM (doses to about 46.2 µM), without a hit: at the top dose activity change, negative = growth inhibition, most hits filed as inhibitors; further: potency means the concentration at half of the fitted maximal effect; nearly all actives have a fitted effect of over 55% in size
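DT40 Tdp1-/-;hTDP1 cells, no CPT (DMSO vehicle only), 400 cells/well; compounds pin-transferred; ≥48 hr, 37 °C; CellTiter-Glo 30 min RT dark, luminescence read.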
HT1080 IDH1KD tx = qHTS for induction of synthetic lethality in tumor cells producing 2HG: qHTS for the HT-1080-IDH1KD cell line | Potency, µM (doses to about 46.1 µM), without a hit: top-dose activity, negative = toxicity, actives largely listed as cytotoxic | actives 2% (n = 360,000) | AID 686971, 2013 | HT-1080 IDH1 knockdown viability, ATP luminescence, 48 h;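 further: potency means the concentration at half of the fitted maximal effect; 0% = DMSO wells and -100% = cell-free medium wells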
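Using the IDH1-knockdown HT-1080 line run in the same batch and compound series as the NT line, viability after 48 h at 37 °C was determined by CellTiter-Glo luminescence and expressed as % activity.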
IL1B secr inh = qHTS for Inhibitors of Inflammasome Signaling: IL-1-beta AlphaLISA Primary Screen | activity change, % at 57.5 µM | THP-1 LPS/ATP IL-1B secretion, AlphaLISA, 16 h; active compounds read low | actives 4.7% (n = 360,000) | AID 743279, 2014; in the data active means activity change below about -50%; inconclusive means mostly about -30% to -49%
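Secreted IL-1B measured by AlphaLISA bead assay after 16 h compound exposure of THP-1 cells; compounds (final up to 57.5 uM) added 1 h before LPS (250 ng/mL) and ATP (1.25 mM) stimulation; lower signal means less secretion.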
HT1080NT lethal = qHTS for induction of synthetic lethality in tumor cells producing 2HG: qHTS for the HT-1080-NT fibrosarcoma cell line. AID 686970, 2013. Potency, µM (highest dose often 46.1 µM), for the others: top-dose activity, negative = less viability, most hits filed as cytotoxic. HT-1080-NT fibrosarcoma viability, CellTiter-Glo ATP luminescence, 48 h. actives 1.6% (n = 360,000);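 further: NT is the 2HG producing partner of a matched IDH1 knockdown line; potency means the concentration at half of the fitted maximal effect; 0% = DMSO-treated cells and -100% = media-only wells without cells; nearly all actives have a fitted effect of over 55% in size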
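Read-out is CellTiter-Glo luminescence after 10 minutes at room temperature, following 48 hours' compound treatment of HT-1080-NT cells (750 cells/well, RPMI, 5% FBS, 37 degrees C).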
DT40 TDP1 CPT = qHTS for Inhibitors of human tyrosyl-DNA phosphodiesterase 1 (TDP1): qHTS in cells in presence of CPT | actives 12% (n = 420,000) | Potency, µM (titrated, usually from 46.2 µM), without a hit: top-dose activity change, negative = growth inhibition, usual class: inhibitors | chicken DT40 Tdp1-/-;hTDP1 cells + 20 nM CPT, ATP luminescence, 48 h; further: potency means the concentration at half of the fitted maximal effect; nearly all actives have a fitted effect of over 55% in size
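Chicken DT40 Tdp1-/- cells complemented with human TDP1, 400 cells/well, exposed to compounds plus 20 nM camptothecin for at least 48 h at 37 C; viability read as ATP content by CellTiter-Glo luminescence.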
Numbers without * were called inactive; [ ] = another dose, or the depositor's remark. Unless noted, the call rests on the fitted dose curve; in most records, active means well fitted curve in the direction sought with a large enough effect; inconclusive means small, poorly fitted or top-dose-only effect, or another doubt; inactive means no such curve, though single readings can be large; an effect the other way counts as inactive or inconclusive. Unless noted, on the % scale 0 is the no-effect control and ±100 the full control effect.

`CCc1cc(=O)[nH]c(SCc2nc(-c3cccc(Cl)c3)no2)n1` gave DT40 TDP1 no CPT 16µM* and DT40 TDP1 CPT 18µM*.
Screening Oc1ccc(C[C@H]2CNCCN2CC2(c3ccccc3)CC2)cc1 returned DT40 TDP1 no CPT inconclusive, HT1080 IDH1KD tx -12%, IL1B secr inh -61*, HT1080NT lethal -1% and DT40 TDP1 CPT 21µM*.
Screening CCC(C)n1ncn(-c2ccc(N3CCN(c4ccc(OCC5COC(Cn6cncn6)(c6ccc(Cl)cc6Cl)O5)cc4)CC3)cc2)c1=O (centres undefined) returned DT40 TDP1 no CPT 2.3µM*, HT1080 IDH1KD tx inconclusive, IL1B secr inh 129, HT1080NT lethal inconclusive and DT40 TDP1 CPT 2.6µM*.
Screening NC(=O)c1cc(S(=O)(=O)NCCc2ccc(Cl)cc2)cs1 returned DT40 TDP1 no CPT 5%, HT1080 IDH1KD tx 0%, IL1B secr inh 10, HT1080NT lethal 0% and DT40 TDP1 CPT -12%.
COc1ccc(CNC(=O)c2c(-c3c(F)cccc3Cl)noc2C)cc1 was read as DT40 TDP1 no CPT inconclusive, HT1080 IDH1KD tx 17%, IL1B secr inh 26, HT1080NT lethal 12% and DT40 TDP1 CPT -2%.
Screening COCOCCn1cc(CN2CCS(=O)(=O)N(Cc3ccc(-c4ccc(OC)c(OC)c4)cc3)C(CC(C)C)C2=O)nn1 (centres undefined) returned DT40 TDP1 no CPT 18µM*, HT1080 IDH1KD tx -12%, IL1B secr inh -10, HT1080NT lethal -17% and DT40 TDP1 CPT 21µM*.
`O=C(Cn1c(SCC(=O)Nc2ccc(F)cc2)nc2ccccc21)NCc1ccc(Cl)cc1` gave DT40 TDP1 no CPT 13µM* and DT40 TDP1 CPT inconclusive.
CCC(C)(C)NC(=O)C(c1cccnc1)N(C(=O)c1csnn1)c1ccc(C)cc1 (centres undefined) was read as DT40 TDP1 no CPT -24%, HT1080 IDH1KD tx 0%, IL1B secr inh -4, HT1080NT lethal 11% and DT40 TDP1 CPT -1%.
For Cc1cc(=O)[nH]c(SCC(=O)Nc2ccccc2C)n1 the results were DT40 TDP1 no CPT 18%, HT1080 IDH1KD tx 17%, IL1B secr inh 32, HT1080NT lethal 13% and DT40 TDP1 CPT -14%.
O=C(NCC(c1ccco1)N1CCCCC1)C(c1ccccc1)c1ccccc1 (centres undefined) was read as DT40 TDP1 no CPT inconclusive, HT1080 IDH1KD tx -6%, IL1B secr inh inconclusive, HT1080NT lethal 1% and DT40 TDP1 CPT 16µM*.
OCc1nc2ccccc2[nH]1 was read as DT40 TDP1 no CPT -8% and DT40 TDP1 CPT -1%.
For CCOC(=O)N1CCC2(CC1)C(C#N)=C(N)Oc1n[nH]c(C)c12 the results were DT40 TDP1 no CPT -4%, HT1080 IDH1KD tx 7%[9.24 µM], IL1B secr inh 16, HT1080NT lethal 12% and DT40 TDP1 CPT -18%.
`COc1ccc(Cn2c(C)nc3c(c2=O)c2nc4ccccc4nc2n3Cc2ccco2)cc1` gave DT40 TDP1 no CPT 8.2µM*, HT1080 IDH1KD tx inconclusive, IL1B secr inh 0, HT1080NT lethal inconclusive and DT40 TDP1 CPT 15µM*.
Screening Fc1ccccc1NC(=S)NC1CCCC1 returned DT40 TDP1 no CPT 23µM*, HT1080 IDH1KD tx -1%, IL1B secr inh 12, HT1080NT lethal -2% and DT40 TDP1 CPT inconclusive.
`CSc1nc(NCc2ccco2)c2sc3nc(C(C)C)c4c(c3c2n1)CC(C)(C)OC4` gave DT40 TDP1 no CPT -22%, HT1080 IDH1KD tx -4%, IL1B secr inh -17, HT1080NT lethal -5% and DT40 TDP1 CPT -11%.
`Brc1cc2c(cc1C1OCCCO1)OCO2` gave DT40 TDP1 no CPT -2%, HT1080 IDH1KD tx -3%, IL1B secr inh -9, HT1080NT lethal 2% and DT40 TDP1 CPT -10%.
Screening CCOC(=O)c1nc(C)n(-c2cc(OC)c(Cl)cc2Cl)n1 returned DT40 TDP1 no CPT -5%, HT1080 IDH1KD tx 2%, IL1B secr inh -92*, HT1080NT lethal 2% and DT40 TDP1 CPT 9%.
Cc1c(C(=O)Nc2nccs2)sc2nc(-c3cccs3)cc(C(F)(F)F)c12 was read as DT40 TDP1 no CPT 23µM*, HT1080 IDH1KD tx inconclusive, IL1B secr inh 68, HT1080NT lethal inconclusive and DT40 TDP1 CPT 18µM*.
COC(=O)c1sc(N)c(C(=O)OC)c1CSc1nnc(-c2ccccc2Cl)n1C was read as DT40 TDP1 no CPT inconclusive, HT1080 IDH1KD tx -11%, IL1B secr inh 15, HT1080NT lethal -6% and DT40 TDP1 CPT -17%.
For CCc1ccc(CNC(=O)c2c(C)oc3ncnc(N4CCOCC4)c23)cc1 the results were DT40 TDP1 no CPT inconclusive and DT40 TDP1 CPT 13µM*.
For CC(Sc1nc(N)cc(=O)[nH]1)C(=O)Nc1nc2c(s1)CCCC2 (centres undefined) the results were DT40 TDP1 no CPT -2%, HT1080 IDH1KD tx 16%, IL1B secr inh 39, HT1080NT lethal 22% and DT40 TDP1 CPT -15%.
`CN(Cc1ccccc1F)C(=O)c1ccccc1Sc1ccccc1C#N` gave DT40 TDP1 no CPT inconclusive, HT1080 IDH1KD tx -9%, IL1B secr inh -66*, HT1080NT lethal -19% and DT40 TDP1 CPT inconclusive.
O=C(CCC(=O)c1cccs1)OCc1ccc([N+](=O)[O-])cc1 was read as DT40 TDP1 no CPT 14%, HT1080 IDH1KD tx 4%, IL1B secr inh 8, HT1080NT lethal 0%[9.24 µM] and DT40 TDP1 CPT 3%.
Screening CCCCNc1c2c(nc3c(-c4ccccc4)c(C)nn13)CCC2 returned DT40 TDP1 no CPT 29µM*, HT1080 IDH1KD tx -5%, IL1B secr inh -26, HT1080NT lethal 7% and DT40 TDP1 CPT 21µM*.
Screening CN1CCN(c2ccc(C(F)(F)F)cc2NC(=O)c2ccco2)CC1 returned DT40 TDP1 no CPT inconclusive, HT1080 IDH1KD tx -18%, IL1B secr inh -18, HT1080NT lethal -2% and DT40 TDP1 CPT -15%.

Assay outcomes deposited in PubChem BioAssay by National Center for Advancing Translational Sciences (NCATS).
